Test [1] is described as follows: Her2 expression decrease, cell viability multiplex – SKBR3 breast tumor cells, AlphaScreen, ATP viability, primary screen (AID 461;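 active = Her2 level under about 52% in both replicate screens, with viability over 70% of control, limit read from the data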;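 as to Her2 level: lower value means less Her2 protein in the cells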;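 as to viability: percent of carrier control wells set as 100% viability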). As to conditions: SKBR3 Her2 protein level, 18-24 h, measured here: SKBR3 viability, ATP luminescence, at 10 µM. On the technique in general: In Alpha technology, singlet oxygen from a donor bead excites a nearby acceptor bead.
Test [2] addresses Receptor tyrosine-protein kinase erbB-2 (Homo sapiens) (UniProt P04626). The description is as above. As to conditions: 18-24 h, at 10 µM, stronger effect = lower value.
Test [3] is described as follows: reduced viability of SK-BR-3 breast cancer cells – cell-based, 24 h, human, pilot screen (AID 572;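 active = viability at or below 10% of carrier control in both of two separate runs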;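 also: compound exposure lasted between 18 and 24 h rather than exactly 24 h; 100% = carrier-treated control wells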). To be noted: SK-BR-3 viability, CellTiter-Glo luminescence, at 10 µM, stronger effect = lower value. (In general: ATP-based viability assays read luminescence as a measure of living cells.)
A short description of test [4]: HUVEC growth inhibition – cell-based, human, primary screen (AID 575).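 Also: 100% = median of untreated cell wells with 0.1% DMSO on each plate.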 To be noted: HUVEC proliferation, CellTiter-Glo luminescence, 72 h; at 10 µM; stronger effect = lower value.
Test [5] in a line: H69AR cell proliferation blockers – human, duplicate replicates, primary screen (AID 580;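 active = viability at or under a set limit in both replicates, limit being median viability minus 3 SD, cut at about 48% in these data, passing the limit was not always enough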;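 also: 100% = mean luminescence of untreated wells and 0% = no signal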). As to conditions: H69AR lung tumor cells viability, ATP luminescence, 72 h; at 10 µM; stronger effect = lower value.
Test [6] in a line: MRP1 drug-resistance reversers in H69AR cells – cell-based, doxorubicin co-treatment, pilot screen (AID 601;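 active = viability loss from added drug above about 55%, and viability with drug at most 40%, in both replicates, limit read from the data, passing the limit was not always enough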). As to conditions: CellTiter-Glo, 72 h, at 10 µM; for differential viability (reversal): stronger effect = higher value.
Test [7] is described as follows: yeast transport mutant growth inhibition pilot in 384-well plates, post-Golgi transport modulator project (AID 636; in the data active = inhibition above about 31%). To be noted: absorbance 615 nm, about 18 h, stronger effect = higher value.
The nature of test [8]: growth suppression of yeast trafficking mutant, preliminary HTS, modulators of trafficking downstream of Golgi apparatus project, 1536-format plate, OD 615 nm (AID 637; in the data active = inhibition above about 30%). As to conditions: yeast transport mutant growth, absorbance 615 nm, 18 h; stronger effect = higher value.
Test [9] is described as follows: S. cerevisiae growth inhibition in permissive medium (OD615), pilot counter-assay for S. cerevisiae lifespan shortening project, permissive growth control (AID 705;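 active = growth inhibition above 25% in both replicates, a cutoff set 3 SD above the mean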). To be noted: OD615, 24 h, at 10 µM, stronger effect = higher value.
Test [10] can be described thus: S. cerevisiae growth inhibition in restrictive medium, OD615, pilot screen, restrictive growth control, yeast lifespan reduction project (AID 706;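 active = growth inhibition above a set limit, 3 SD over mean compound inhibition, in both replicates, cut at about 43% in these data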;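 also: modified DeaD lifespan yeast strain shifted to restrictive glucose medium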). To be noted: OD615, 48 h, at 10 µM, stronger effect = higher value.
Test [11] can be described thus: doxorubicin toxicity protection in MRP-1 cells – H69AR cells, CellTiter-Glo, duplicate, MRP-1 activator project, pilot screen (AID 807;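 active = viability increase at or above a cutoff of the median across tested compounds plus 3 SD, cut at about 8.5% in these data, passing the limit was not always enough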;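 also: compound pretreatment 18-22 h then 72 h combined with doxorubicin; 0% = doxorubicin alone and 100% = vehicle without doxorubicin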). To be noted: H69AR viability with doxorubicin, CellTiter-Glo luminescence; at 10 µM; stronger effect = higher value.
Test [12] can be described thus: viability of HCT116 without oncogenic beta-catenin – human colon tumor cells, pilot screen (AID 823;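 active = cell viability at or below a set limit in both duplicate runs, the limit being the all-compound median minus 4 SD, cut at about 23% in these data, passing the limit was not always enough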;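 also: 0% = wells killed by 20 µM Hyamine and 100% = untreated DMSO cell wells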). To be noted: HCT116 beta-catenin knockout viability, CellTiter-Glo, 60 h; at 10 µM; stronger effect = lower value.
Test [13] is described as follows: viability of PTEN-null HCT116 cells – cell-based, HCT116 clonal line, CellTiter-Glo, pilot screen (AID 824;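 active = viability at or below 27.92% in each of two runs, the all-compound median minus 4 SD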;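 also: 0% = 20 µM Hyamine control and 100% = vehicle cell control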). To be noted: HCT116 PTEN-deleted viability, 60 h, at 10 µM, stronger effect = lower value.
Test [14] in a line: RAM pathway blockade in budding yeast – dse1pr::URA3 reporter, 5-FOA selection, pilot screen (AID 869;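 active = inhibition over a set limit, the all-compound mean plus 3 SD, in both replicate runs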;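 also: 0% = DMSO wells with no growth and 100% = 10 µM 1-NA-PP1 with full growth; RAM network block rescues cells from 5-FOA so hits raise OD615 growth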). To be noted: S. cerevisiae dse1pr::URA3 5-FOA growth, OD615, 2 d; at 10 µM; stronger effect = higher value; strain carries analog-sensitive mutant Cbk1 kinase.
Test [15] in a line: RAM signaling pathway blockade in yeast – S. cerevisiae, Pdr1DBD-CYC8 efflux-inhibited sensitized strain, primary screen (AID 1298;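 active = RAM network inhibition above 8.4% in each of two replicates, 3 SD over the compound average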;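 also: 0% = DMSO untreated cells without growth and 100% = 10 µM 1-NA-PP1 full growth; higher means more yeast growth rescued from 5-FOA killing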). To be noted: S. cerevisiae cbk1-as DSE1-URA3 strain, 5-FOA growth OD615, 2 d; at 50 µM; stronger effect = higher value.
The mark [16] stands for this setting: H69AR cells + 2 uM doxorubicin, measured here: viability with 2 uM doxorubicin, stronger effect = lower value.
The mark [17] stands for this setting: H69AR cells, compound alone cytotoxicity.

Inconclusive results are not listed. Activity calls are given as the source filed them.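 The calls were made as follows, unless noted: active = viability at or below 30% in both replicate assays; inconclusive = viability at or below 30% in just one of the two assays; inactive = the rest.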

Receptor tyrosine-protein kinase erbB-2 (Homo sapiens), sequence (P04626 whole entry, looked up): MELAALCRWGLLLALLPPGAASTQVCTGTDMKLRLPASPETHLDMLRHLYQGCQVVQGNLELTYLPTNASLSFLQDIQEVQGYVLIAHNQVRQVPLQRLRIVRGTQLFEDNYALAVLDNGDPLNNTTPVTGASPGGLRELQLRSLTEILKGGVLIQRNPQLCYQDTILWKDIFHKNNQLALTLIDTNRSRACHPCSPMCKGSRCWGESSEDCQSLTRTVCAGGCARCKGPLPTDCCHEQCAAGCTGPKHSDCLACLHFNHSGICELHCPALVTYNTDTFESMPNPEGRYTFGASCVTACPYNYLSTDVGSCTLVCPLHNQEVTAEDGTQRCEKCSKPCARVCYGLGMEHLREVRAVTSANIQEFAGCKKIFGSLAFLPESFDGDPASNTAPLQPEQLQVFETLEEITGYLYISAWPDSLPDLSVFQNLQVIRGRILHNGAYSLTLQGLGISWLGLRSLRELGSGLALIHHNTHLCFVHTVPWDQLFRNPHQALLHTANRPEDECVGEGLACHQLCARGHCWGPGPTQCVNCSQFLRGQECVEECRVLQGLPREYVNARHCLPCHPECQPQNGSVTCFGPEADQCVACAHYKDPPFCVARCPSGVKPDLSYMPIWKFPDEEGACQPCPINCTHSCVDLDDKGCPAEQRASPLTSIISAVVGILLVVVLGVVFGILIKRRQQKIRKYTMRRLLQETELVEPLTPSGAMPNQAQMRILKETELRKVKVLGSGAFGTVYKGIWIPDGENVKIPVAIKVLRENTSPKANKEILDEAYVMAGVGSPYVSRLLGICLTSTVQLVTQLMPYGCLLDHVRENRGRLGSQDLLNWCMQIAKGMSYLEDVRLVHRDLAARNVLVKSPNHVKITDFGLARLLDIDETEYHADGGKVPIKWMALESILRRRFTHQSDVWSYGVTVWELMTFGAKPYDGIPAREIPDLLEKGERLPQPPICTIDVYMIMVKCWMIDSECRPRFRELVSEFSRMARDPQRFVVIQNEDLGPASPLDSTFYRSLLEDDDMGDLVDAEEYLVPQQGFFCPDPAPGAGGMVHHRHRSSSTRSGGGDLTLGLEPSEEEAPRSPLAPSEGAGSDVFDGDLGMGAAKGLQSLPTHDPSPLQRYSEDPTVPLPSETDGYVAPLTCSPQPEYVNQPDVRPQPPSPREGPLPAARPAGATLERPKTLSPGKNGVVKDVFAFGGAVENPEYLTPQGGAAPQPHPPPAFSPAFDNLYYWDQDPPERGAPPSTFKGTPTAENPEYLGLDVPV

Turning to `CC1CCCCN1CCNC(=O)C1CCN(S(=O)(=O)c2cccc3cccnc23)CC1` (stereo not given), the viability (usually a read-out of living cells in per cent, often relative to untreated cells) is 97% in test [1]; 97% (inactive) in [3]; 112% (inactive) in test [4]; 100% (inactive) in test [5]; 95.8% in [6] (setting [16]); 100% in [6] (setting [17]). For the same compound, the viability in [12] was 101% (inactive); in test [13], 97.9% (inactive). For the same compound, the Her2 level in test [2] is 96.5% (inactive). In addition, in [6] (H69AR cells + 2 uM doxorubicin), the differential viability (reversal) was 4.43% (inactive). The values for the inhibition in test [7], in [8] and in test [14] were -2.53% (inactive), -2.46% (inactive) and 2.46% (inactive), respectively. The growth inhibition is 8.94% (inactive) in [9] and -2.71% (inactive) in [10]. In addition, the viability increase in test [11] is -3.57% (inactive). Moreover, the RAM network inhibition in test [15] was 6.99% (inactive).

Regarding `CCOc1ccc(NC(=O)CN(c2cc(C)cc(C)c2)S(=O)(=O)c2c(C)noc2C)cc1`, the viability is 94% in test [1]; 94% (inactive) in test [3]; 85.2% (inactive) in [4]; 74.7% (inactive) in test [5]; 74.2% in test [6] (setting [16]); 74.7% in test [6] (setting [17]). Besides, the figures for the viability in test [12] and in test [13] were 102% (inactive) and 97.2% (inactive), respectively. In addition, the Her2 level in test [2] is 90.5% (inactive). For the same compound, the differential viability (reversal) in test [6] (H69AR cells + 2 uM doxorubicin) was 0.455% (inactive). Also, the inhibition (in general, the relative decrease from the control value, in per cent) in test [7] is 1.67% (inactive); in test [8], -1.83% (inactive); in test [14] it was 2.2% (inactive). Also, the values for the growth inhibition in test [9] and in test [10] were -19.5% (inactive) and -16.8% (inactive), respectively. Besides, in [11], the viability increase is -3.54% (inactive). For the same compound, the RAM network inhibition in test [15] is 8.99% (inactive).

Regarding `O=C(Nc1nc(-c2ccccn2)cs1)C1CC1`, the viability in test [1] was 93.5%; in [3], 93.5% (inactive); in test [4], 96.1% (inactive); in test [5], 82% (inactive); in [6] (setting [16]), 101%; in test [6] (setting [17]), 82%. For the same compound, the viability in test [12] was 67.3% (inactive); in [13] it was 70.5% (inactive). Besides, the Her2 level in test [2] was 97.5% (inactive). In test [6] (H69AR cells + 2 uM doxorubicin), the differential viability (reversal) was -19.5% (inactive). Besides, the results for the inhibition in [7], in [8] and in [14] were 1.07% (inactive), -3.17% (inactive) and 0.575% (inactive), respectively. Further, the growth inhibition in [9] is 0.675% (inactive); in test [10], 1.15% (inactive). Also, the viability increase in test [11] was 0.73% (inactive). Besides, the RAM network inhibition in test [15] was 0.89% (inactive).

As to `CC(C)(C)NC(=O)CSc1nnc(-c2ccccn2)n1-c1ccccc1`, the viability in test [1] was 98.5%; in test [3], 98.5% (inactive); in test [4] it was 105% (inactive); in [5] it was 91.9% (inactive); in [6] (setting [16]), 91.9%; in [6] (setting [17]), 91.9%. In addition, the figures for the viability in [12] and in [13] were 100% (inactive) and 92.9% (inactive), respectively. Besides, the Her2 level in test [2] is 126% (inactive). Further, the differential viability (reversal) in test [6] (H69AR cells + 2 uM doxorubicin) was 0.06% (inactive). Besides, the inhibition in test [7] was -5.2% (inactive); in [8], -3% (inactive); in [14], 0.43% (inactive). Also, the growth inhibition in test [9] is -14% (inactive); in [10], -6.57% (inactive). Moreover, the viability increase in [11] was -0.63% (inactive). For the same compound, in [15], the RAM network inhibition was 1.1% (inactive).

For `CC1CCN(C(=O)CSc2nc3c(cnn3-c3ccccc3)c(=O)[nH]2)CC1`, the viability was 82.5% in [1]; 82.5% (inactive) in test [3]; 72.1% (inactive) in [4]; 72% (inactive) in test [5]; 64.4% in test [6] (setting [16]); 72% in test [6] (setting [17]). For the same compound, the viability in test [12] is 98.3% (inactive); in test [13] it was 91.1% (inactive). For the same compound, the Her2 level in test [2] was 92% (inactive). Also, in test [6] (H69AR cells + 2 uM doxorubicin), the differential viability (reversal) is 7.54% (inactive). In addition, the inhibition in [7] is -0.64% (inactive); in test [8] it was 1.67% (inactive); in test [14], 1.47% (inactive). Besides, the growth inhibition in [9] is -6.1% (inactive); in test [10], -4.26% (inactive). In addition, the viability increase in test [11] was -3.8% (inactive). For the same compound, in test [15], the RAM network inhibition is 6.5% (inactive).

(Values after PubChem BioAssay.)
